Assay outcomes: PubChem BioAssay, Broad Institute
The entries come from a sample that favours hits as a whole.
Tg IFNy HTS – T. gondii growth inhibition with IFN-gamma, primary screen, cell-based. hit rate 3.8% among 69,000. activity change, negative = inhibition, % (test concentration not listed). AID 1259416, 2018. Toxoplasma gondii growth in IFN-gamma-treated host cells; stronger effect = lower value; in the data active = activity change below about -70%, passing the limit was not always enough;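 note: host cells are HeLa cells infected with Toxoplasma gondii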
The depositor's hits bear a star; i = inactive; ! = not confirmed by another sample.

SMILES | Tg IFNy HTS
CN(Cc1nc2ccc(Cl)cc2[nH]1)C(=O)c1ccccc1C1CCNC1 (centres undefined) | 1
Cc1cccc(CS(=O)(=O)N2C[C@@H](c3cccnc3)[C@@]3(CCCC(=O)N3)C2)c1 | 15
Cc1ccc([N+](=O)[O-])cc1S(=O)(=O)N(C)/N=C/c1cnc2ccc(Br)cn12 | -80*
Cn1c(=O)c2c(nc(CN3CCc4ccccc4C3)n2Cc2ccccc2F)n(C)c1=O | -79*
Cc1ccc(C(=O)N2C[C@@H]3CN(c4ccc(C)nn4)CC[C@H]3C2)cc1 | 0
Clc1ccc(-c2nc(NCc3ccc4c(c3)OCO4)ncc2-c2ncc[nH]2)cc1 | -106*
Cc1ccc(S(=O)(=O)Nc2ccc3c(c2)CCC(=O)N3CC(C)C)cc1 | 31
CCc1nc(OCC(=O)Nc2cc(Cl)ccc2Cl)c2ccccc2n1 | -38
O=C1CCC(C(=O)N2CCOC3(CNCCOC3)C2)=NN1 (centres undefined) | 5
COC(=O)C1=C(C)NC(C)=C(C(=O)OC/C=C/c2ccccc2)C1c1cccc([N+](=O)[O-])c1 (centres undefined) | -2
CC1=C(C(=O)N2CCC(C)CC2)C2(CCN(C(=O)c3ccco3)CC2)OC1=O | -7
CC(C)CC(=O)Nc1ccc2oc(-c3ccncc3)nc2c1 | 99
CCc1cn[nH]c1C1CCCN(C(=O)c2csc(Cc3ccccc3)n2)C1 (centres undefined) | 1
CN(C)C(=O)N1CCC(c2cc3c(ncn3C)c(-c3cnn(C)c3)n2)CC1 | -64
CCOc1ccc(NC(=O)CN2C(=O)CCc3cc(S(=O)(=O)N4CCC(C)CC4)ccc32)cc1 | -26
Cc1cnn(Cc2nc(-c3ccc(NC(=O)c4cc(F)ccc4Cl)cc3)oc2C)c1 | -89*
CCn1nccc1C(=O)N1CCC(c2cc(Cc3ccccc3)[nH]n2)CC1 | -1
CN(C)C(=O)N1CCCn2c(nc(CN3CCCC3)cc2=O)C1 | 260
O=C(C1CC2(CCNCC2)CN1)N1CCC(c2nnc3ccccn23)CC1 (centres undefined) | 352
CN(C)c1cncc(-c2cccc(-n3cccn3)c2)n1 | 190
CC(C)(C)c1ccc(C(=O)/C=c2\[nH]c(=O)/c(=C\c3cccs3)s2)cc1 | -102*
Cc1cc(=O)[nH]n(-c2ccccc2)c1=O | -49
N#Cc1cccc(C(=O)N2CCC3C2CCC(=O)N3c2cccnc2)c1 (centres undefined) | 6
CCOCC1CN(C(=O)c2ccc3c(c2)OCO3)Cc2ccnn2C1 (centres undefined) | 24
Cc1oc(-c2ccc(NC(=O)C3CCCC3)cc2)nc1Cn1cccn1 | 38
SMILES | Tg IFNy HTS
COc1ccc(S(=O)(=O)N(C)C[C@H]2OCCCC[C@H](C)Oc3ccc(NC(=O)Cc4ccccc4)cc3C(=O)N([C@H](C)CO)C[C@@H]2C)cc1 | -84*
Cc1nc2ccc(C(=O)N3CCN(Cc4ccco4)C(CCO)C3)cc2[nH]1 (centres undefined) | -6
CCc1ncc(-c2c(-c3ccccc3)ncn2Cc2ccccc2F)cn1 | 21
Cc1ccc(S(=O)(=O)N2CCC3(CC2)NCCN=C3NCc2ccc(Cl)cc2)c(C)c1 | -32
CCc1nc(OCC(=O)N(C)c2ccccc2)c2ccccc2n1 | 2
COC(=O)c1ccc(NC(=O)CSc2nnc3c(n2)[nH]c2ccc(F)cc23)cc1 | -70*
CCc1nc(NC(=O)c2[nH]c3c(C)cc(C)cc3c2C)n[nH]1 | 54
COc1ccc(Cc2n[nH]c(Cc3ccccc3)n2)c(OC)c1 | 83
COc1ccc(NC(=O)c2c(O)c3cccnc3[nH]c2=O)cc1 | 234
Cc1c(C(=O)NCCS(=O)(=O)N2CCCC2)n(C)c2ccc(Cl)cc12 | -3
CC(C)C(NC(=O)c1ccccc1Cn1cncn1)c1ccc(F)cc1 (centres undefined) | 8
O=c1[nH]nc2c(-c3ccccc3)c(-c3ccccc3)c(-c3ccccc3)nn12 | -106*
CCCCCC#CC(=O)Nc1nc2cc(C)c(C)cc2[nH]1 | 84
Cc1ccc(Cl)cc1NC(=O)Cn1c(=O)cc(C(=O)N2CCc3ccccc3C2)c2ccccc21 | -32
Cc1csc(-c2sc3ccccc3c2O)n1 | -28
CCOc1ccc(-c2cnc(C(C)(C)CN3CCOCC3)[nH]2)cc1 | 6
COc1ccccc1C(=O)Nc1ccc(-c2nc(Cn3cc(C)cn3)c(C)o2)cc1 | 15
CCOc1ccc(-c2nc(Cn3nnc(C(=O)Nc4c(C)cccc4C)c3C)c(C)o2)cc1 | -94*
O=C(CCNC1CCC2(CCNCC2)CC1)Nc1nccs1 | -14
Brc1ccc2[nH]c3c(c2c1)CCCC3NCc1ccccc1 (centres undefined) | -98*
Cc1ccc(NC(=O)Nc2ccc(C#N)cc2)cc1Cl | -71*
Fc1ccc(C2=CCN(c3nc(-c4ccncc4)nc4c3CNC4)CC2)cc1 | 6
CCc1cccc(NC(=O)Cn2ncc3c(N4CCOCC4)ncnc32)c1 | -13
Cc1nc(CN(C)Cc2ccc(-n3cccn3)cc2)co1 | 11
CO[C@H]1CN(C)C(=O)c2ccc(NC(=O)c3nc4ccccc4s3)cc2OC[C@H](C)N(Cc2cccnc2)C[C@H]1C | -113*
SMILES | Tg IFNy HTS
Cn1ncc2c1C(COCC1CC1)CN(Cc1ccccn1)C2 (centres undefined) | -9
O=C(c1ccno1)N1CCCn2cnc(COCCO)c2C1 | 1
CNC(=O)c1ccc(-c2nc(CN3CCN(S(=O)(=O)c4ccc(C(C)C)cc4)CC3)c(C)o2)cc1 | 46
COc1ccc(S(=O)(=O)NCc2nc(-c3ccc(C)cc3)oc2C)cc1Cl | 66
CCN1CCC(n2nccc2NC(=O)c2cc(C(F)(F)F)nn2C)CC1 | 5
Cc1ccc2c(C)c(C(=O)N3CCCC4(CC3)CNC(=O)O4)oc2c1 (centres undefined) | 0
C[C@@H]1CN([C@@H](C)CO)C(=O)Cc2cc(N(C)C)ccc2O[C@H]1CN(C)Cc1ccc(-c2ccccc2)cc1 | 69
CN(C)C(=O)CO[C@H]1CN(Cc2ccc3c(c2)OCO3)[C@H]2COC[C@@H]12 | 5
COc1ccc(-c2ccnc(-c3cccs3)n2)cc1 | -103*
COCCN(Cc1ccc2c(c1)CCCN2C)S(=O)(=O)c1ccc2[nH]c(=O)ccc2c1 | 8
COc1ccc2[nH]cc(CCNC(=O)c3sc4ncccc4c3-n3cccc3)c2c1 | i
CN1C(=O)CCc2cc(NS(=O)(=O)c3ccc(Br)cc3)ccc21 | -95*
Cc1ccc(-c2coc(-c3ccc(NC(=O)Nc4ccc5c(c4)OCO5)cc3)n2)c(C)c1 | 19
O=C(Cc1ccc(Cl)cc1)N1CC2(CCN(Cc3ccc(C(F)(F)F)cc3)CC2)C1 | -80*
CC(=O)N1CCc2c([nH]c3ccccc23)C12C(=O)Nc1ccccc12 (centres undefined) | 404
CC1(C(=O)NCc2ccc(F)cc2F)CCN(C(=O)c2ccc3c(c2)OCO3)CC1 | 12
CCS(=O)(=O)N1CCCn2cnc(COCc3ccco3)c2C1 | 2
CN1CCC2(CCN(C(=O)CCOc3ccccc3)CC2)C1 | 13
COc1cccc(S(=O)(=O)N2C[C@@H]3N[C@H](C2)C3c2ccc(-c3ccccc3F)cc2)c1 (some centres undefined) | -31
CS(=O)(=O)c1ccc(-c2cnc(N)c(C(=O)Nc3ccccc3)n2)cc1 | -86*
COc1cc(Br)c(-c2cc3ccccc3oc2=O)cc1OC | -86*
COc1ccc(NC(=O)CC(=O)N2CCC(Oc3ccc(C)cc3)CC2)c(OC)c1 | -10
O=C(O)CSc1nc2ccccc2n1Cc1ccccc1 | 13
CCN1C[C@]23CN(C(=O)C4CCC4)C[C@@H](C[C@H]2S1(=O)=O)O3 | 1
Cc1onc(-c2c(F)cccc2Cl)c1C(=O)ON=C1C2CC3CC(C2)CC1C3 | -85*
CCCOc1ccc(CNC(=O)c2nnn(Cc3nc(-c4ccc(C)cc4)oc3C)c2C)cc1 | -21
